Rev-erbA mod = modulators of Rev-erb alpha DNA binding, primary screen, biochemical, FITC-DNA, fluorescence polarization, uHTS; Rev-erbα–FITC-DNA binding, 90 min; activity, % at 10 µM; hit rate 0.79% among 370,000;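 active means activity above about 14%, limit read from the data; passing the limit was not always enough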;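 further: 0% = DMSO wells with 35 nM protein and 100% = DMSO wells with 750 nM protein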
EP2 modulator = EP2 receptor modulators, cAMP readout, primary screen, cell-based, HTRF cAMP, PGE2 stimulation | hit rate 0.83% among 260,000 | Prostaglandin E2 receptor EP2 subtype (Homo sapiens), P43116 | EP2-expressing cells, cAMP HTRF FRET, PGE2 co-stimulation | induction, % at 25 µM;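 active means compounds whose cAMP rise, as percent of the full-agonist control response, exceeds 60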;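 further: rat C6 glioma line stably carrying human EP2 under a CMV promoter; the protocol text gives 20 µM as final concentration; 100% = response of wells given 1 µM PGE2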
Target sequence (P43116 whole entry, looked up): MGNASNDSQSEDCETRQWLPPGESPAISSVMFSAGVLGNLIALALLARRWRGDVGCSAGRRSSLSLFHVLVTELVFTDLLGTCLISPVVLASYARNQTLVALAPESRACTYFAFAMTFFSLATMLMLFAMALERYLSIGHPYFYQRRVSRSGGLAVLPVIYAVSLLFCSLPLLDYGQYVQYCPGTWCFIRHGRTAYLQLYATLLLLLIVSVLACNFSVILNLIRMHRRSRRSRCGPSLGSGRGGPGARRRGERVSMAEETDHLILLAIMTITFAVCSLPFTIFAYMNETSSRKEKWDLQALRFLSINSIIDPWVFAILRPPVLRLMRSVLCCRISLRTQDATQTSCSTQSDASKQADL
RAM inhibit = inhibitors of the yeast RAM network, primary screen, dse1pr::URA3 reporter, 5-FOA selection; AID 868, 2007; S. cerevisiae dse1pr::URA3 reporter, 5-FOA growth OD615, 2 d; analog-sensitive cbk1-as2 kinase mutant strain; inhibition, % at 50 µM; hit rate 1.8% among 190,000;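 active means inhibition above a set limit, 3 SD over mean compound inhibition, cut at about 8.4% in these data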;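 further: 0% = DMSO-only wells with no growth and 100% = 10 µM 1-NA-PP1 full growth; inhibition rescues growth on 5-FOA so higher OD means more RAM inhibition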
PGE2 EP2 inh = human EP2 receptor antagonists, primary screen, TR-FRET cAMP, C6 glioma cells | Prostaglandin E2 receptor EP2 subtype (Homo sapiens), P43116 | C6 glioma cells expressing human EP2; cells stimulated with saturating PGE2 | inhibition, % at 25 µM | hit rate 0.52% among 260,000 | AID 1422, 2008;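 active means percent inhibition above 40 after rounding to a whole number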;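 further: rat C6 glioma host cells with rolipram phosphodiesterase inhibitor present; the protocol text gives 20 µM as final concentration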
SKN-1 inh = suppressors of acrylamide-induced Pgst-4::GFP reporter in worms, primary screen, SKN-1 inhibitor project, whole organism, uHTS, GFP/RFP fluorescence ratio, strain VP596; C. elegans VP596 Pgst-4::GFP/RFP ratio, 24 h; inhibition, % at 21.8 µM; hit rate 0.49% among 360,000; AID 624304, 2012;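 active means interference check ratio from 0.5 to 1.5 plus GFP to RFP signal ratio inhibition reaching or exceeding a fixed threshold, cut at about 30% in these data, passing the limit was not always enough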
PG9 Ab binder = binders of HIV-1 gp120 antibody PG9, primary screen, biochemical, TR-FRET | hit rate 0.43% among 360,000 | AID 624416, 2012 | inhibition, % at 6.7 µM | HIV-1 gp120 / PG9 antibody interaction | TR-FRET gp120-PG9 antibody binding; in the data active means inhibition above about 8.5%
* = called active by the depositor; ! = a repeat was not active. This is a sample that favours compounds with a hit; in the whole collection about 2.9% have one here.

Screening Cn1c(=O)oc2cc(S(=O)(=O)NCc3ccccc3CN3CCCCC3)ccc21 returned EP2 modulator 2 and PGE2 EP2 inh 3.
`CS(=O)(=O)c1cnc2ncnn2c1C1CCCN(C(=O)c2ccccc2F)C1` (configuration not stated) gave EP2 modulator 53.
c1ccc(CSc2nnc(-c3sccc3-n3cccc3)o2)cc1 was read as Rev-erbA mod -5, EP2 modulator 49, RAM inhibit 8.7*, PGE2 EP2 inh 22, SKN-1 inh -20 and PG9 Ab binder -2.
`CCOc1cc(CNCc2ccccc2)ccc1OCc1ccc(Cl)cc1` gave Rev-erbA mod 4, SKN-1 inh 30 and PG9 Ab binder 0.
Screening COc1ccc(C(=O)Nc2sc(C(=O)N3CCCCC3)c(C)c2C#N)cc1OC returned EP2 modulator 6 and PGE2 EP2 inh 9.
Screening CCOc1ccc(C2C(C(=O)Nc3ccccc3OC)=C(C)Nc3ncnn32)cc1OCC (configuration not stated) returned EP2 modulator 9 and PGE2 EP2 inh 13.
N/C(=N\OC(=O)c1ccc(Cl)c(Cl)c1)c1ccccn1 was read as Rev-erbA mod -4, EP2 modulator -7, RAM inhibit 1, PGE2 EP2 inh 9, SKN-1 inh 35* and PG9 Ab binder 1.
`CCc1cc2ccccc2nc1SCC(=O)Nc1ccccc1Cl` gave EP2 modulator 69* and PGE2 EP2 inh 12.
For O=C1[C@H]2[C@@H]3c4ccccc4[C@H]([C@H]2C(=O)N1c1ccc(OCc2ccccc2)cc1)[n+]1ccccc13 the results were EP2 modulator 14 and PGE2 EP2 inh 42*.
CC(C)c1nnc(NC(=O)CC(C)c2ccccc2)s1 (configuration not stated) was read as Rev-erbA mod 0, SKN-1 inh 10 and PG9 Ab binder 0.
Screening CC(C)(C)c1ccc(Cn2nnc3c(=O)[nH]c(C4CCN(C(=O)C5CCCCC5)CC4)nc32)cc1 returned EP2 modulator 72* and PGE2 EP2 inh 8.
`CCCCCCSc1ccc(-c2nc3ccc(Cl)cn3c2NCCCC)cc1OC` gave Rev-erbA mod 6, SKN-1 inh -2 and PG9 Ab binder 1.
`O=C(/C(=C/O)N=Nc1ccccc1)c1ccncc1` gave Rev-erbA mod -4, EP2 modulator -10, PGE2 EP2 inh 9, SKN-1 inh 9 and PG9 Ab binder -2.
Cc1ccc(-c2noc(C3CCCN(S(=O)(=O)c4ccc5ccccc5c4)C3)n2)o1 (configuration not stated) was read as Rev-erbA mod 4, EP2 modulator -13, RAM inhibit 4, PGE2 EP2 inh 30, SKN-1 inh 2 and PG9 Ab binder -1.
For OCc1ccccc1O[C@@H]1O[C@H](CO)[C@@H](O)[C@H](O)[C@H]1O the results were Rev-erbA mod -11, EP2 modulator 2, PGE2 EP2 inh 9, SKN-1 inh -2 and PG9 Ab binder -1.
For O=C(O)CCC(=O)Nc1ccc(C(=O)OCC(=O)c2ccc(Cl)cc2Cl)cc1 the results were Rev-erbA mod -2, EP2 modulator 4, RAM inhibit 8.7*, PGE2 EP2 inh 14, SKN-1 inh -8 and PG9 Ab binder -2.
Screening CCC(c1nnnn1C(C)(C)CC)N(CCc1cccc(C)c1)Cc1cc2cc(C)ccc2[nH]c1=O (configuration not stated) returned EP2 modulator 51 and PGE2 EP2 inh 11.
`CC(=O)[C@H]1CC[C@H]2[C@@H]3CC=C4C[C@@H](O)CC[C@]4(C)[C@H]3CC[C@]12C` gave Rev-erbA mod -5, SKN-1 inh 4 and PG9 Ab binder 0.
Screening Cc1cc(F)ccc1S(=O)(=O)N1CCCOC1CNC(=O)C(=O)NCc1ccc2c(c1)OCO2 (configuration not stated) returned Rev-erbA mod -1, SKN-1 inh 37* and PG9 Ab binder -1.
For CCCCCCCCNC(C)C(O)c1ccc(SC(C)C)cc1 (configuration not stated) the results were Rev-erbA mod 8, EP2 modulator -23, RAM inhibit 0, PGE2 EP2 inh 115*!, SKN-1 inh 6 and PG9 Ab binder 1.
For Cc1ccc(NC(=O)CCSCCC(=O)Nc2ccc(C)c(C)c2)cc1C the results were Rev-erbA mod 1, EP2 modulator -22, RAM inhibit 9.8*, PGE2 EP2 inh 16, SKN-1 inh 6 and PG9 Ab binder -1.
`Cc1ccc(NC(=O)CSc2nnc(-c3ccoc3C)n2C)c(C)c1` gave EP2 modulator -8 and PGE2 EP2 inh 9.
For CC(=O)C1=C(C)NC(SCC(=O)c2ccc(-c3ccccc3)cc2)=C(C#N)C1c1cccnc1 (configuration not stated) the results were EP2 modulator -22, RAM inhibit 2 and PGE2 EP2 inh 49*.
Screening Cc1cccc(NC(=O)CNCc2cccs2)c1C returned EP2 modulator -49 and PGE2 EP2 inh 10.
`CCOc1ccc(OCC)c(NC(=O)Cn2nc(-c3ccco3)cc(N)c2=O)c1` gave EP2 modulator 5 and PGE2 EP2 inh 5.
CCC(Oc1ccccc1F)C(=O)N1CC(CN2CCOCC2)c2ccccc21 (configuration not stated) was read as EP2 modulator -24 and PGE2 EP2 inh 3.
For CC(=O)Nc1cc(NC(C)=O)cc(C(=O)OCC(=O)N2CC(C)OC(C)C2)c1 (configuration not stated) the results were Rev-erbA mod 2, EP2 modulator 16, RAM inhibit 1, PGE2 EP2 inh 10, SKN-1 inh 36* and PG9 Ab binder -2.
For CCOC(=O)c1cc(CC)sc1NC(=O)c1cc(OCC)c(OCC)c(OCC)c1 the results were Rev-erbA mod 6, EP2 modulator 28, RAM inhibit 10*, PGE2 EP2 inh 5, SKN-1 inh 8 and PG9 Ab binder 0.
For Cc1cc2ccccc2n1CCNC(=O)c1ccccc1 the results were Rev-erbA mod -9, EP2 modulator -56, RAM inhibit 4, PGE2 EP2 inh 10, SKN-1 inh 48* and PG9 Ab binder 1.
Screening COc1cccc(OCCNc2cc(N3CCCCC3)ccc2[N+](=O)[O-])c1 returned Rev-erbA mod 3, EP2 modulator -13, RAM inhibit 10*, PGE2 EP2 inh 9, SKN-1 inh 6 and PG9 Ab binder 1.
For Cc1cc(C)c2cc(CN(Cc3ccccc3)C(=S)NC3CCCCC3)c(=O)[nH]c2c1 the results were EP2 modulator 2 and PGE2 EP2 inh 7.

Source: PubChem BioAssay (several laboratories)
